{"source": "paper PMC7862700", "about": "“An all-to-all approach to the identification of sequence-specific readers for epigenetic DNA modifications on cytosine”", "assay_in_all_cases": "DAPPL (digital affinity profiling via proximity ligation, sequencing); 10 mM Tris-HCl pH 7.5, 50 mM NaCl, 1 mM DTT, 4% glycerol, room temperature, 30 min; GST-TFs on glutathione beads, 16-mer random dsDNA library, 0.1% formaldehyde crosslink after washing; high values mean tight binding", "conditions_in_all_cases": "protein: recombinant; tags: N-terminal GST; dsDNA, one strand shown", "key": {"[1]": {"target": "T1, ELK1 (Homo sapiens, UniProt P19419 1-428)", "T1 sequence": "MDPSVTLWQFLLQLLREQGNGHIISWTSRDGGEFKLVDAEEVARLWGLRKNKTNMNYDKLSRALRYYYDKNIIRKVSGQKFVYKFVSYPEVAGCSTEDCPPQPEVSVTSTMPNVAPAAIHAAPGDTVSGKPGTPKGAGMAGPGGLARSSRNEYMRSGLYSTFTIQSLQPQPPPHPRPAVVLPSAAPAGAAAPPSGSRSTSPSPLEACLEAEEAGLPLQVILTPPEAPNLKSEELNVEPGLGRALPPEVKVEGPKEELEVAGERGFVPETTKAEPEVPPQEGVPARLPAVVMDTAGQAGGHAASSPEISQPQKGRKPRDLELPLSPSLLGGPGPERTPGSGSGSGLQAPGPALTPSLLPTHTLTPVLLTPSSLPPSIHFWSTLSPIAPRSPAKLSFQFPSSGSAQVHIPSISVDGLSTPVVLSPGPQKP", "method_in_brief": "(§1)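 Yeast served to express human transcription factors as GST fusions, which were then captured on glutathione beads and labelled with DNA barcodes. Pooled with a tag-only sample, they were incubated with 200 nmole of a 16-mer random double-stranded DNA library for 30 min at room temperature in Tris/NaCl/DTT/glycerol buffer, washed, crosslinked with 0.1% formaldehyde, ligated by proximity, amplified by PCR and sequenced. Dividing each hexamer's read frequency for a factor by its frequency for the tag-only sample gives the binding signal.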"}, "[2]": {"target": "T2, GABPA (Homo sapiens, UniProt Q06546 1-454)", "T2 sequence": "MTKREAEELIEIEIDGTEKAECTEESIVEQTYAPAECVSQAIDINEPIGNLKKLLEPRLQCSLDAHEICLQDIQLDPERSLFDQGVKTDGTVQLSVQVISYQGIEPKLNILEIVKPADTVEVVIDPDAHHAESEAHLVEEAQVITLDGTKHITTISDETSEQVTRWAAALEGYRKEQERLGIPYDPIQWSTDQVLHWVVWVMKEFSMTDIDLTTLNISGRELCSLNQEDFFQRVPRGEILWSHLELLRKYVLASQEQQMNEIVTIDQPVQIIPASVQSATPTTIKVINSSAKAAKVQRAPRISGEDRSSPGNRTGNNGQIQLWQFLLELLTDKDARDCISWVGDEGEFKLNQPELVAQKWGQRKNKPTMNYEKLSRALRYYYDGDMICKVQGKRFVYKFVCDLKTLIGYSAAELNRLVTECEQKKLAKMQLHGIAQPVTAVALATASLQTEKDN", "method_in_brief": "as §1"}, "[3]": {"target": "T3, ERG (Homo sapiens, UniProt P11308 1-479)", "T3 sequence": "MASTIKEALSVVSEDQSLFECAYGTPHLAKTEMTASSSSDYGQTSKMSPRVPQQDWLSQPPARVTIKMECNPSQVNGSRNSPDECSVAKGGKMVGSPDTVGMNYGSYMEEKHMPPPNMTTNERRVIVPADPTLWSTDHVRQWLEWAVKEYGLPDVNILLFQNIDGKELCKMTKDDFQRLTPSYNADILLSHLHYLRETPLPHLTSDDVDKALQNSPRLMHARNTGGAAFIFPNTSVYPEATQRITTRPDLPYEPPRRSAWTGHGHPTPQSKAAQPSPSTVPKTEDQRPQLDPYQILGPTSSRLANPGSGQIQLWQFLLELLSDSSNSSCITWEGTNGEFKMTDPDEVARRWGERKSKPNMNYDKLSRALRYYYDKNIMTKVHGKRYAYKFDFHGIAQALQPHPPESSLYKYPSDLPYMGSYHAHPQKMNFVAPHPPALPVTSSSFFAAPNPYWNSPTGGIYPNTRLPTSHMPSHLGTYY", "method_in_brief": "as §1"}, "[4]": {"target": "ELF1 (Homo sapiens, UniProt P32519 1-619)", "sequence (P32519 whole entry)": "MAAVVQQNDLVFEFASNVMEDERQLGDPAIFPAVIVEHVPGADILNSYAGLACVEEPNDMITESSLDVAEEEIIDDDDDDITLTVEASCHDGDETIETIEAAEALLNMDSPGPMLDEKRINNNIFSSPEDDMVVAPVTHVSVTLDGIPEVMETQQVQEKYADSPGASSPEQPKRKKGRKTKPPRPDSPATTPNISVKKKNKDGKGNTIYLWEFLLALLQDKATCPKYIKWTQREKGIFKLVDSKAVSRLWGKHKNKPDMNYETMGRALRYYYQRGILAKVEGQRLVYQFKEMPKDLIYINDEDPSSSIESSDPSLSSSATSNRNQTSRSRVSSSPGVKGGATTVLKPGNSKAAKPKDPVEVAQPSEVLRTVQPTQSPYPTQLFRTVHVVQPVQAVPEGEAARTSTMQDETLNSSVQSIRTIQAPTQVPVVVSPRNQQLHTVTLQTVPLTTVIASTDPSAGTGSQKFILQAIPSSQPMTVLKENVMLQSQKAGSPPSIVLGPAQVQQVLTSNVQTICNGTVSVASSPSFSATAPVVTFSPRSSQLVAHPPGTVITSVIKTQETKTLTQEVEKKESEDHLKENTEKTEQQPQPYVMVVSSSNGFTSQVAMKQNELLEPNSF", "method_in_brief": "as §1"}, "[5]": {"target": "T4, EHF (Homo sapiens, UniProt Q9NZC4 1-300)", "T4 sequence": "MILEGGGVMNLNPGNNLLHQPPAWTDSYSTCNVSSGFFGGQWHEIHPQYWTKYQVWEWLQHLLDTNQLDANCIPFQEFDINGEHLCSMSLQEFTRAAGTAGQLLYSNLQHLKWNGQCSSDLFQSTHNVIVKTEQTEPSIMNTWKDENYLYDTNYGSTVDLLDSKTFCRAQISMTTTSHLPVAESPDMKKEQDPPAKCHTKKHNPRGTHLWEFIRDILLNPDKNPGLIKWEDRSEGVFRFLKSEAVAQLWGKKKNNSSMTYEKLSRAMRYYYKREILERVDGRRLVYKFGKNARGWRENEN", "method_in_brief": "as §1"}, "[6]": {"target": "SPIB (Homo sapiens, UniProt Q01892 1-262)", "sequence (Q01892 whole entry)": "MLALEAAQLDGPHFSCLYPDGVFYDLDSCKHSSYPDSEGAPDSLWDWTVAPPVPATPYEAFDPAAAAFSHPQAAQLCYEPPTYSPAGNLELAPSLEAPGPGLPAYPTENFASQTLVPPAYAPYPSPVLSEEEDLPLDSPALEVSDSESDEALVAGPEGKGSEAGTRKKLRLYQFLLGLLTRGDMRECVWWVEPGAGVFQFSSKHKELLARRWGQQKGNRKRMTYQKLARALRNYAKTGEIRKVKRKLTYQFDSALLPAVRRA", "method_in_brief": "as §1"}, "[7]": {"target": "T5, FEV (Homo sapiens, UniProt Q99581 1-238)", "T5 sequence": "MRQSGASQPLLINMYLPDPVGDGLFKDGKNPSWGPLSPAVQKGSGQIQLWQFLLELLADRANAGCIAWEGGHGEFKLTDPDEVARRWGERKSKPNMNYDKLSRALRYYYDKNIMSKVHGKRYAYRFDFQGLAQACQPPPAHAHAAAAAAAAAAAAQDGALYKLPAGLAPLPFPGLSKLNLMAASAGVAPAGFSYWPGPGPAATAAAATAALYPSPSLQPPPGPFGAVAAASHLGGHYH", "method_in_brief": "as §1"}, "[8]": {"target": "ETV5 (Homo sapiens, UniProt P41161 1-510)", "sequence (P41161 whole entry)": "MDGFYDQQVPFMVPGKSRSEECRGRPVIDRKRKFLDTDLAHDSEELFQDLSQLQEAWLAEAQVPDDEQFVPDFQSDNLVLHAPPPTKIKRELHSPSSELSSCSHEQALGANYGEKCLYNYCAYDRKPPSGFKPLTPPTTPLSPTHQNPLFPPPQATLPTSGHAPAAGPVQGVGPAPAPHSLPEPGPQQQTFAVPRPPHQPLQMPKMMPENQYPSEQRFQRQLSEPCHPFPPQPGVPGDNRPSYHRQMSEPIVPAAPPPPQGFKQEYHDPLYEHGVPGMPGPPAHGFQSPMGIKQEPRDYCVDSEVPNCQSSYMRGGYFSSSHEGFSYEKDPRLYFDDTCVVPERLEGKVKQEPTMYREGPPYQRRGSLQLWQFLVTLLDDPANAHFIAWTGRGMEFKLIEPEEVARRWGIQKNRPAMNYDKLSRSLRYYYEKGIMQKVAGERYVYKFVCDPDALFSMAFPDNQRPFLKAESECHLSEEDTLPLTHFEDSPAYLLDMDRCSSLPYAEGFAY", "method_in_brief": "as §1"}, "[9]": {"target": "ELF4 (Homo sapiens, UniProt Q99607 1-663)", "sequence (Q99607 whole entry)": "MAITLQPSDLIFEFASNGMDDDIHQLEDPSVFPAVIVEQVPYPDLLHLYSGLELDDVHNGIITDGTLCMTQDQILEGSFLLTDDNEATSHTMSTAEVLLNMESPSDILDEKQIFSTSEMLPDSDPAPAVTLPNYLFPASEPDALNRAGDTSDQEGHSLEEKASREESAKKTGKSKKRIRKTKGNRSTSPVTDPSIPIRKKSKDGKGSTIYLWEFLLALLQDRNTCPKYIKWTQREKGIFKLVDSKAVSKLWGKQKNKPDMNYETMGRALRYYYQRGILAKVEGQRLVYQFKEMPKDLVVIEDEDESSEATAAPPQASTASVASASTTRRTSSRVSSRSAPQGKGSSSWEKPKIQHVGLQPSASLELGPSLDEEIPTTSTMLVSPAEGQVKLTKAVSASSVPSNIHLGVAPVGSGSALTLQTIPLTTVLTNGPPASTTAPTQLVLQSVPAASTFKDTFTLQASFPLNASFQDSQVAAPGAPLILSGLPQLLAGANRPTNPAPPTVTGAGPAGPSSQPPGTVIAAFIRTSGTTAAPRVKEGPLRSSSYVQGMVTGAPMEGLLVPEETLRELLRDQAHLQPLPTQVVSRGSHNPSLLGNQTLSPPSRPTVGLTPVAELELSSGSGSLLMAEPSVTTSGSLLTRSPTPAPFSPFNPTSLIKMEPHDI", "method_in_brief": "as §1"}, "[10]": {"target": "T6, ELK4 (Homo sapiens, UniProt P28324-2 1-405)", "T6 sequence": "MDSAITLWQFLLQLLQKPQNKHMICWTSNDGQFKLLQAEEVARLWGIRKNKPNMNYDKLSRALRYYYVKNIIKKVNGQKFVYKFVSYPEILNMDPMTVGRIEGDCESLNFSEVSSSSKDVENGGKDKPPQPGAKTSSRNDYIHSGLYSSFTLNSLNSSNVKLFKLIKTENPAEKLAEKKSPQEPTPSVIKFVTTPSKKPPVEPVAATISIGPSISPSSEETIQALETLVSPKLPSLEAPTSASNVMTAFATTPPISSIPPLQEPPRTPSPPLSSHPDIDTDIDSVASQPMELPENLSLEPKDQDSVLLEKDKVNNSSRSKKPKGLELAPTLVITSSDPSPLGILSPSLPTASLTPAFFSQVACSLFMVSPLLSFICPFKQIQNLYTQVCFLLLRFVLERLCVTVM", "method_in_brief": "as §1"}}, "data": [{"sequence": "CATGAC", "values": [{"measurement": "binding signal", "setting": "[1]", "result": "1.18 fold enrichment (6-mer frequency, TF over GST control)"}, {"measurement": "binding signal", "setting": "[2]", "result": "1.34 fold enrichment (6-mer frequency, TF over GST control)"}, {"measurement": "binding signal", "setting": "[3]", "result": "1.14 fold enrichment (6-mer frequency, TF over GST control)"}, {"measurement": "binding signal", "setting": "[4]", "result": "1.18 fold enrichment (6-mer frequency, TF over GST control)"}, {"measurement": "binding signal", "setting": "[5]", "result": "1.25 fold enrichment (6-mer frequency, TF over GST control)"}, {"measurement": "binding signal", "setting": "[6]", "result": "1.16 fold enrichment (6-mer frequency, TF over GST control)"}, {"measurement": "binding signal", "setting": "[7]", "result": "1.17 fold enrichment (6-mer frequency, TF over GST control)"}, {"measurement": "binding signal", "setting": "[8]", "result": "1.24 fold enrichment (6-mer frequency, TF over GST control)"}, {"measurement": "binding signal", "setting": "[9]", "result": "1.28 fold enrichment (6-mer frequency, TF over GST control)"}, {"measurement": "binding signal", "setting": "[10]", "result": "1.09 fold enrichment (6-mer frequency, TF over GST control)"}]}]}
